Pin1 inhibitor = qHTS Assay to Find Inhibitors of Pin1 | Pin1 FP peptide displacement, HiFluor488, 10 min | Potency, µM (highest dose often 115 µM), for the others: top-dose activity, negative = inhibition, actives largely listed as inhibitors | 390,000 tested, 0.009% active; active = well fitted inhibition curve with a large enough effect in the polarisation, with a control signal flat, not every such curve was filed as active; inconclusive = small, poorly fitted or top-dose-only effect, or effect the other way, or a change in a side signal; inactive = no such curve, though single readings can be large or run the other way; the % refers to the polarisation; also: potency is read from the fitted curve at half-maximal effect
KCNH2 3.1 inh = qHTS for Inhibitors of KCHN2 3.1: Mutant qHTS. Potassium voltage-gated channel subfamily H member 2, brain isoform KCNH2 3.1 (human). U2OS KCNH2 3.1, thallium flux FluxOr; stronger effect = lower value. activity change, % (tested at about 1.8 µM). 340,000 tested, 0.95% active. AID 720553, 2013;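 active = maximum activity change below -70%; inconclusive = maximum activity change from -70% to -50%; inactive = maximum activity change above -50%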;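 also: thallium influx rate constant from kinetic fluorescence after stimulation buffer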
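We transduce U2OS cells with the mutant 3.1 virus, culture them overnight, load FluxOr with Red40 quencher for 45 min, then add stimulation buffer and read kinetically for 2 min to derive a normalized rate constant.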
RGS4 inhibitor = Inhibitors of Regulator of G Protein Signaling (RGS) 4: qHTS. Potency, µM (top dose mostly 114 µM), for the others: at the highest dose activity change, negative = inhibition, usual class: inhibitors. 390,000 tested, 0.039% active. Transcreener GDP fluorescence polarization, RGS4-accelerated GTP hydrolysis. Regulator of G-protein signaling 4 (Homo sapiens), P49798. AID 504845, 2011; also: potency is read from the fitted curve at half-maximal effect; nearly all actives have a fitted effect of over 75% in size
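MLSMR compounds (23 nl, pin-transferred) preincubated 10 min at room temperature with a 500nM (2x) first reagent, then RGS4 at 900nM (2x) plus Transcreener GDP mix added; fluorescence polarization (620/688 nm) read before and after 90 min at 30 °C.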
KCNH2 WT inh = qHTS for Inhibitors of KCHN2 3.1: Wildtype qHTS | Voltage-gated inwardly rectifying potassium channel KCNH2 (Homo sapiens), Q12809 | U2OS, BacMam KCNH2, thallium flux FluxOr; stronger effect = lower value | activity change, % at 1.84 µM | 340,000 tested, 0.37% active | AID 720551, 2013;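 active = maximum activity change below -70%; inconclusive = maximum activity change between -70% and -50%; inactive = maximum activity change above -50%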
Target sequence (Q12809 whole entry, looked up): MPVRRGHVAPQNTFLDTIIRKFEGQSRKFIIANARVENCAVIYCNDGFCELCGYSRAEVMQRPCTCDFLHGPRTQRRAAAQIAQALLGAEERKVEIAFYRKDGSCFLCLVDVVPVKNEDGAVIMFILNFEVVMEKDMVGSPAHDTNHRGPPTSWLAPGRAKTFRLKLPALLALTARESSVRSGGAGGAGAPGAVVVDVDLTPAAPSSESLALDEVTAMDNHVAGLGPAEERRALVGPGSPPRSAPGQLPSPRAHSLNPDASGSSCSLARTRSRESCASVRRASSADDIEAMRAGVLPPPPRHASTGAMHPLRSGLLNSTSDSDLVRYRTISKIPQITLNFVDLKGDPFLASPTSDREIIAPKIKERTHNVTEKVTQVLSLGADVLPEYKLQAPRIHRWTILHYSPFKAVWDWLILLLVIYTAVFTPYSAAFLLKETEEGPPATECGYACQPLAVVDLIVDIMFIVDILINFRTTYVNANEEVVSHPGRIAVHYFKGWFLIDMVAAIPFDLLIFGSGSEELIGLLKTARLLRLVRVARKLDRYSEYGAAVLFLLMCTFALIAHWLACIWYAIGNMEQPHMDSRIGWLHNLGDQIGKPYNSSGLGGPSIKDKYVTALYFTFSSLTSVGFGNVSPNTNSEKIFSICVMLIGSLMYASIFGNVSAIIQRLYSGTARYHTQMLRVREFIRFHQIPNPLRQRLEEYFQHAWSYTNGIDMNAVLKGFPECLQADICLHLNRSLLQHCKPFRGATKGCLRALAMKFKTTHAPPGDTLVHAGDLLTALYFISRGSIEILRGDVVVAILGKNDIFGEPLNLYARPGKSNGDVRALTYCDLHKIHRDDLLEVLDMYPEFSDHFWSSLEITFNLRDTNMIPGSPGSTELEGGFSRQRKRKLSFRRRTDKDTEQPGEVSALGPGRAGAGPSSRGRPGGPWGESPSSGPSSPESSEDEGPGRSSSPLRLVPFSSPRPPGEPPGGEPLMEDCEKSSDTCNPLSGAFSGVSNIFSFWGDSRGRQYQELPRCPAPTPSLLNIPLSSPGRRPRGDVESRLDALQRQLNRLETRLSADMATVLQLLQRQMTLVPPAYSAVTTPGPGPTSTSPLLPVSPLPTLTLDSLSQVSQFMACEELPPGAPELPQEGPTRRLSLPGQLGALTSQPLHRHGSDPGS
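U2OS cells transduced with wild-type KCNH2 virus are loaded with FluxOr dye for 45 min, and thallium flux is measured in kinetic reads before and after stimulation buffer. Rate constants are normalized to DMSO controls.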
GCN5L2 inh = qHTS Assay for Inhibitors of GCN5L2. 390,000 tested, 0.21% active. Histone acetyltransferase KAT2A (Homo sapiens), Q92830. GCN5L2 HAT assay, ThioGlo1 CoA-SH fluorescence. Potency, µM (doses to about 58.9 µM), without a hit: top-dose activity change, negative = inhibition, hits mostly inhibitors. AID 504327, 2011; also: potency is read from the fitted curve at half-maximal effect
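Titration-based screen in which CoA formation is detected via maleimide probe ThioGlo1 (50uM) turning fluorescent on thiol reaction; substrates H3(1-25) 75uM and acetyl-CoA 70uM, GCN5L2 20nM, 20 min incubation at room temperature.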
PGK inhibitor = qHTS Assay to Find Inhibitors of Phosphoglycerate Kinase; Phosphoglycerate kinase, glycosomal (Trypanosoma brucei brucei), P07378; PGK/GAPDH coupled, Kinase-Glo luminescence, 60 min; Potency, µM (series often up to 57.5 µM), for inactives: at the highest dose activity change, negative = inhibition, most hits filed as inhibitors; 380,000 tested, 0.043% active; also: potency is read from the fitted curve at half-maximal effect; nearly all actives have a fitted effect of over 60% in size
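Recombinant glycosomal PGK reaction used 1,3-bisphosphoglycerate generated in-well by GAPDH (100nM final) in 100mM TEA pH 7.6, 5mM MgCl2, 0.01% Tween-20. After 60 minutes at room temperature, ATP was read by Kinase-Glo Plus luminescence end-point.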
Active calls of the source: *; i = inactive; ? = inconclusive; nt = no result given; ! = repeats disagree; [ ] = another dose, or the depositor's remark. Shown are actives, neighbours in structure and some others; about 1.2% of the full set was active somewhere. Unless noted, calls follow the shape of the dose curve; as a rule, active = well fitted curve in the direction sought with a large enough effect; inconclusive = small, poorly fitted or top-dose-only effect, or another doubt; inactive = no such curve, though single readings can be large; an effect the other way counts as inactive or inconclusive. % is scaled to controls: 0 for no effect and ±100 for the full control effect.

SMILES | Pin1 inhibitor | KCNH2 3.1 inh | RGS4 inhibitor | KCNH2 WT inh | GCN5L2 inh | PGK inhibitor
CC1=NN(c2ccc(C(=O)OC(C)C)cc2)C(=O)/C1=C\C=C\c1ccco1 | ? | -194* | -20% | -202* | 5% | -6%
CC(C)NC(=O)N1CCCC2(CCN(C(=O)c3cc(C(F)(F)F)cc(C(F)(F)F)c3)CC2)C1 | nt | nt | nt | nt | 10% | nt
Clc1ccc(-c2ccc(/C=N/Nc3cc(N4CCOCC4)nc(N4CCOCC4)n3)o2)cc1 | 18% | -95* | 5% | ? | -14% | -5%
Cc1ccc(Cc2nc3ccccc3nc2SCC(=O)NCc2ccccc2Cl)cc1 | 1% | nt | -5% | nt | 0% | -6%
O=C(Nc1ccc(-c2nc3ncccc3o2)cc1)c1ccco1 | ? | -81* | -47%[56.9 µM] | 1 | -11% | -4%
Cc1[nH]c2ccc(C(=O)N3CCN(c4ccccc4Cl)CC3)cc2c1C | -2% | -30 | -12% | -78* | -20% | i
CCC1=NN(C(=O)c2ccc(Cl)cc2)C(O)(c2ccccc2)C1 (configuration not stated) | 2% | -26 | -13% | -2 | -18% | i
COc1ccc(CN2C3CCCC2CC(NC(=O)Nc2cccc(C)c2)C3)cc1 (configuration not stated) | 0% | -114* | 57% | -87* | 2% | 4%
CCOc1ccc(-n2c(C)nc3cc(C(=O)NCCN4CCOCC4)ccc32)cc1 | 1% | 12 | -4% | -13 | -5% | 3%
COc1ccc(CNC(=O)CCCn2ncn3c(cc4occc43)c2=O)cc1 | 7% | -114* | -4% | 2 | -4% | 2%
CN(Cc1cccs1)C(=O)COc1cccc(-n2cnnn2)c1 | -6% | -15 | -3%[56.9 µM] | -78* | -5% | i
CC(C)C(=O)Nc1ccc(C(=O)NNC(=O)CCc2ccccc2)cc1 | -6% | -76* | -4% | -17 | -2% | 9%
CCCCCCCN1CCC(=O)N([C@H](CO)Cc2ccccc2)CC1 | 2% | -109* | 10% | ? | 3% | i
COc1ccc(N2CC3=C(C2=O)C(c2ccc(Br)cc2)NC(=O)N3C)cc1 (configuration not stated) | -5% | nt | 8% | nt | -6% | -8%
CCCCNc1nc2cccnc2s1 | 0% | -130* | 9% | -2 | 1% | -6%
Cc1ccc(CNC(=O)c2c(C)oc3nc(C)nc(N4CCOCC4)c23)cc1 | -5% | nt | 9% | nt | 25% | i
COc1ccccc1NC(=O)CSCc1ccc([N+](=O)[O-])cc1 | -2% | -199* | -8% | -149* | -8% | -7%
COc1ccc(-c2nn(-c3ccccc3)cc2/C=C2/SC(=S)N(CCC(=O)O)C2=O)cc1 | ? | 7 | ? | 3 | ? | 20µM*
Cc1nn(C)c2c1c(C(F)(F)F)cc(=O)n2CC(=O)N1CCC(C)CC1 | -1% | nt | 11% | nt | 0% | i
CCN(CC)S(=O)(=O)c1cccc(C(=O)Nc2ccc(C#N)cc2)c1 | 4% | -76* | 16% | 0 | 0% | 3%
COc1ccc(CNC(=O)c2ccc(-c3nc(CSc4ccccc4)c(C)o3)cc2)cc1 | 8% | nt | 20% | nt | 4% | 0%
CCC1=NN2C(=N)/C(=C/c3ccc(OS(=O)(=O)c4ccccc4)cc3)C(=O)N=C2S1 | ? | -12 | -45% | -5 | -28% | i
Cc1c(N2C(=O)CS/C2=N\N=C\c2ccc(Br)cc2)c(=O)n(-c2ccccc2)n1C | -1% | -6 | 14% | -5 | 1.6µM* | 1%
C=C(CCC12O[C@H](C(=O)O)[C@@](O)(C(=O)O)[C@](C(=O)O)(O1)[C@H](OC(=O)/C=C/[C@@H](C)C[C@@H](C)CC)[C@H]2O)[C@@H](OC(C)=O)[C@H](C)Cc1ccccc1 | nt | nt | nt | nt | 5µM* | nt
Cc1ccc(Cl)cc1NC(=O)Cn1cc2c(n1)CCCCC2 | -1% | nt | 17% | nt | 1% | -10%
SMILES | Pin1 inhibitor | KCNH2 3.1 inh | RGS4 inhibitor | KCNH2 WT inh | GCN5L2 inh | PGK inhibitor
Cc1ccc(C)c(OCCCN2CCNCC2)c1 | -4% | -5 | 24% | 6 | -10% | -3%
Cn1nc(-c2ccccc2)c(C(=O)Nc2ccc(C(F)(F)F)cc2)c1Cl | -1% | -73* | -17% | -5 | -7% | i
COc1cccc(NC(=O)c2ccc3nc(Cc4ccccc4)oc3c2)c1 | 28% | nt | 2% | nt | -5% | i
CCCNc1nc(OCC(F)(F)F)nc(OCC(F)(F)F)n1 | 3% | -6 | 26% | 1 | -1% | nt
COc1ccc(CN2CCN(Cc3cc4ccccc4o3)CC2CCO)cc1C (configuration not stated) | 2% | -71* | -3% | -5 | 1% | 8%
C=CCN1N=C(/C=C/c2ccc(C)cc2)CCC1=O | -2% | -108* | 15% | 2 | -16% | -5%
Cc1ccsc1C(=O)C1CCCN(Cc2cc(F)ccc2-n2cccn2)C1 (configuration not stated) | 2% | -81* | 7% | 0 | -1% | -7%
Cc1ccc(C2NC(=S)N3C(c4ccc(C)cc4)NC(=S)N23)cc1 (configuration not stated) | nt | 2 | nt | 1 | nt | 6%
O=C(CSc1nncn1-c1ccccc1F)NC1CCCCC1 | 13% | -118* | ? | -3 | -3% | -2%
N#Cc1nc(-c2cccs2)oc1NCCCN1CCOCC1 | 0% | -8 | 2% | 15 | 35µM* | -11%
O=C(/C=C/c1ccc(OCCCF)cc1)NCc1ccc(Cl)cc1 | 0% | nt | -32% | -12 | 3.5µM* | -5%
NC(=O)CC(NC(=O)Cc1ccc(Br)cc1)c1ccc(NCC2CC2)c([N+](=O)[O-])c1 (configuration not stated) | 38% | -82* | -14% | -32 | -21% | -5%
Cc1cc(C)cc(NC(=O)c2cc(CN3CCCC3)on2)c1 | 1% | nt | -7% | nt | 2% | -7%
COCCOC(=O)C1=C(C)NC(=S)NC1c1cccs1 (configuration not stated) | 1% | -76* | -27% | 1 | -23% | -5%

Bioassay records from PubChem BioAssay.
